Assay outcomes from PubChem.
BAZ2B inh: qHTS Assay for Inhibitors of BAZ2B; Bromodomain adjacent to zinc finger domain protein 2B (Homo sapiens), Q9UIF8; AlphaScreen BAZ2B-H3K14Ac peptide displacement; Potency, µM (doses to about 114 µM), inactives show top-dose activity change, negative = inhibition, actives largely listed as inhibitors; 4.4% of 360,000 active; AID 504333, 2011; further: on the % scale 0 is the no-effect control and ±100 the full control effect; nearly all actives have a fitted effect of over 60% in size
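AlphaScreen displacement of biotin-H3(5-23)K14Ac peptide (50 nM final) from BAZ2B (50 nM final) in PBS pH 7.4, 0.01% Tween-20; complex preformed 30 min RT, then compounds (top 110 uM) 30 min RT, beads 20 min dark.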
HP1b binding inh: HTS for Inhibitors of HP1-beta Chromodomain Interactions with Methylated Histone Tails; Chromobox protein homolog 1 (Homo sapiens), P83916; AlphaScreen HP1-beta / biotin-H3K9me3 peptide binding; Potency, µM (series often up to 114 µM), inactives show at the top dose activity change, negative = inhibition, most hits filed as inhibitors; 0.56% of 390,000 active; further: nearly all actives have a fitted effect of over 70% in size
Target sequence (P83916 whole entry, looked up): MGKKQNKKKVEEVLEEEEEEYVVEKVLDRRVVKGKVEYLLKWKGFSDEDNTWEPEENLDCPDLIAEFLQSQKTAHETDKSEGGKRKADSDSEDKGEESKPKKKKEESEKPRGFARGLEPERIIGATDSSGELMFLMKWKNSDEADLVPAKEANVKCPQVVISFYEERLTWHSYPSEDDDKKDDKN
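HP1-beta protein (50 nM final) preincubated 30 min at room temperature with biotinylated H3(1-18)K9me3 peptide (50 nM) in PBS pH 7.4, 0.01% Tween-20, then compound added for 30 min. AlphaScreen streptavidin donor/nickel chelate acceptor beads (10 ug/mL final), 30 min dark, luminescence read.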
Sfp PPTase inh: qHTS Assay for Inhibitors of Bacillus subtilis Sfp phosphopantetheinyl transferase (PPTase). Biochemical Sfp PPTase activity, qHTS. 3.5% of 310,000 active. 4'-phosphopantetheinyl transferase ffp (Bacillus subtilis), Q9F4F7. Potency, µM, for inactives: largest response in the series, negative = inhibition, actives largely listed as inhibitors;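 further: the enzyme is Sfp with the accession as filed and its product quenches rhodamine fluorescence; 0% = enzyme reaction without inhibitor and -100% = no enzyme wells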
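Compounds were incubated with enzyme (final 15 nM) for 15 min at room temperature before substrate addition started the reaction. Fluorescence at 525 nm excitation, 598 nm emission was recorded immediately and after 30 minutes.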
JMJD2A Tudor: qHTS Assay for Inhibitors of JMJD2A-Tudor Domain; AID 504339, 2011; Potency, µM (series often up to 114 µM), inactives show at the highest dose activity change, negative = inhibition, most hits filed as inhibitors; Lysine-specific demethylase 4A (Homo sapiens), O75164; AlphaScreen JMJD2A-Tudor / H3K4me3 peptide binding; 4.4% of 390,000 active; further: on the % scale 0 is the no-effect control and ±100 the full control effect; nearly all actives have a fitted effect of over 50% in size
L3MBTL1 inh: qHTS Assay for the Inhibitors of L3MBTL1 | Lethal(3)malignant brain tumor-like protein 1 (Homo sapiens), Q9Y468 | AlphaScreen L3MBTL1–H3K9me1 peptide binding | Potency, µM (series often up to 57.1 µM), for inactives: top-dose activity, negative = inhibition, actives largely listed as inhibitors | 0.66% of 230,000 active | AID 485360, 2010; further: on the % scale 0 is the no-effect control and ±100 the full control effect; nearly all actives have a fitted effect of over 60% in size
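Read-out is AlphaScreen signal from streptavidin donor and nickel chelate acceptor beads (10 ug/mL final each) bridging L3MBTL1 (50 nM) and biotinylated K9-monomethylated H3(1-15) peptide (75 nM), after 30 min compound exposure at room temperature.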
G9a inh: qHTS Assay for Inhibitors of Histone Lysine Methyltransferase G9a; G9a H3K9 monomethylation, AlphaScreen, 2 h; Potency, µM (top dose mostly 102 µM), inactives show at the highest dose activity, negative = inhibition, most hits filed as inhibitors; 8.8% of 350,000 active; AID 504332, 2011; further: on the % scale 0 is the no-effect control and ±100 the full control effect; nearly all actives have a fitted effect of over 75% in size
Target sequence (Q96KQ7 913-1193 limits assumed): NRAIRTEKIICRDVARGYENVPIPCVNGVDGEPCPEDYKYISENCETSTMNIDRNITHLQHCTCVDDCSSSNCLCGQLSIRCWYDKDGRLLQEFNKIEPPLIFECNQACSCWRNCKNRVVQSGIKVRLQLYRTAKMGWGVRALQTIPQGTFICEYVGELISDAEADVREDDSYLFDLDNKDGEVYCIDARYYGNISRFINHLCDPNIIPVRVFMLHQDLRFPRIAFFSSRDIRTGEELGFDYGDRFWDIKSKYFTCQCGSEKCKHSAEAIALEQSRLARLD
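Readings reflect AlphaScreen signal from monomethyl-H3K9 antibody detection. HMT at 20 nM; substrate b-H3K9 500 nM; cofactor SAM 20 uM; 2 h RT reaction; compounds tested as titrations in qHTS with 15 min preincubation.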
The depositor's hits bear a star; ! = not active in a repeat; [ ] = remark or other dose. Sampled rows, rich in hits. Any-hit rate of the full collection: about 12%. The call rests on the fitted dose curve; in most records, active means well fitted curve in the direction sought with a large enough effect; inconclusive means small, poorly fitted or top-dose-only effect, or another doubt; inactive means no such curve, though single readings can be large; an effect the other way counts as inactive or inconclusive. Potency means the concentration at half of the fitted maximal effect.

How did CCN(c1ccccc1C)S(=O)(=O)c1nnc(NC(=O)c2ccccc2C)s1 do in these assays?
BAZ2B inh: inconclusive; HP1b binding inh: -10%; JMJD2A Tudor: inconclusive; G9a inh: 2.5µM*

What do the screens show for `CC12C=C(/C=C/c3ccccc3)C(C)(C1)C(c1ccccc1)CC2=O` (configuration not stated)?
Sfp PPTase inh: 8%

What do the screens show for `CC(=O)Oc1ccc(N2C(=O)C3C4C=CC(O4)C3C2=O)cc1` (configuration not stated)?
BAZ2B inh: -28%; HP1b binding inh: inconclusive; Sfp PPTase inh: 35µM*; JMJD2A Tudor: inconclusive; L3MBTL1 inh: -6%; G9a inh: 3.5µM*

What do the screens show for `Cc1ccc(-n2c(SCC(=O)NCc3ccco3)nc3sc(C)c(C)c3c2=O)cc1`?
BAZ2B inh: -1%; HP1b binding inh: 12%; Sfp PPTase inh: -3%; JMJD2A Tudor: -8%; L3MBTL1 inh: -47%; G9a inh: -44%[59 µM]

How did CC1(C)CC(=O)c2sc(NS(=O)(=O)Cc3ccccc3)nc2C1 do in these assays?
BAZ2B inh: 4%; HP1b binding inh: -13%; Sfp PPTase inh: 2%; JMJD2A Tudor: -28%; L3MBTL1 inh: -26%[11.4 µM]; G9a inh: 11µM*

What do the screens show for `S=c1[nH]nc(COc2ccccc2)n1/N=C/c1ccc(Cl)cc1Cl`?
BAZ2B inh: 4%; HP1b binding inh: 2%; Sfp PPTase inh: -1%; JMJD2A Tudor: -14%; G9a inh: inconclusive

What do the screens show for `CC1Cc2ccccc2N1Cc1nc2cc(Cl)ccc2c(=O)[nH]1` (configuration not stated)?
BAZ2B inh: inconclusive; HP1b binding inh: 3%; Sfp PPTase inh: -4%; JMJD2A Tudor: inconclusive; G9a inh: inconclusive

How did CCCCOc1cccc(C(=O)N(Cc2cccs2)c2ccc(OC)cc2)c1 do in these assays?
BAZ2B inh: 97%; HP1b binding inh: 85%; JMJD2A Tudor: 56%; G9a inh: 70%[59 µM]

How did CCOC(=O)Nc1ccc2c(c1)Nc1ccccc1S2 do in these assays?
BAZ2B inh: 28µM*; HP1b binding inh: -42%; Sfp PPTase inh: 6%; JMJD2A Tudor: 40µM*; L3MBTL1 inh: -28%; G9a inh: 8.9µM*

Results for CCCn1c2ccccc2c2cnn(CC(=O)Nc3cccc(C(=O)OCC)c3)c(=O)c21 ?
BAZ2B inh: -21%; HP1b binding inh: 17%; JMJD2A Tudor: -19%; G9a inh: -4%[59 µM]

Results for COc1cc(/C=C2\SC(c3ccc(C)cc3)=NC2=O)cc(OC)c1O ?
BAZ2B inh: 35µM*; HP1b binding inh: 13µM*; Sfp PPTase inh: 11µM*; JMJD2A Tudor: 56µM*; L3MBTL1 inh: inconclusive; G9a inh: inconclusive

What do the screens show for `Cc1ccc(CN2CCN(c3ccccc3)CC2)o1`?
BAZ2B inh: 50µM*; HP1b binding inh: inconclusive; Sfp PPTase inh: -18%; JMJD2A Tudor: 20µM*; L3MBTL1 inh: -4%; G9a inh: 22µM*

Results for O=C(NCc1ccc(Cl)cc1)c1cnccn1 ?
BAZ2B inh: -8%; HP1b binding inh: 22%; Sfp PPTase inh: 13%; JMJD2A Tudor: 15%; L3MBTL1 inh: -3%; G9a inh: 36%

What do the screens show for `COc1ccc(NC2CCCN(C(=O)CCc3cccc(F)c3)C2)cc1` (configuration not stated)?
BAZ2B inh: inconclusive; HP1b binding inh: -17%; Sfp PPTase inh: 2%; JMJD2A Tudor: inconclusive; G9a inh: 50µM*

What do the screens show for `COc1ccccc1C(=O)Nc1ccncc1`?
BAZ2B inh: -1%; HP1b binding inh: 37%; Sfp PPTase inh: 17%; JMJD2A Tudor: 3%; L3MBTL1 inh: 0%; G9a inh: -1%

Results for O=C(Nc1ccccn1)c1ccc2c(c1)OCO2 ?
BAZ2B inh: -16%; HP1b binding inh: 43%; Sfp PPTase inh: 12%; JMJD2A Tudor: -5%; L3MBTL1 inh: 7%; G9a inh: 50µM*

How did COc1cc(/C=C/C(=O)OCC(=O)NCc2ccco2)ccc1OC(F)F do in these assays?
BAZ2B inh: -27%; HP1b binding inh: 3%; Sfp PPTase inh: -14%; JMJD2A Tudor: -17%; G9a inh: 40µM*

Results for COc1ccc(OC)c(NC(=O)CN2C(=O)NC3(CCCc4ccccc43)C2=O)c1 (configuration not stated) ?
BAZ2B inh: -28%; HP1b binding inh: 22%; JMJD2A Tudor: -27%; L3MBTL1 inh: -6%; G9a inh: inconclusive

Results for O=C(NCC(c1ccco1)S(=O)(=O)c1cccs1)c1ccc(F)c(F)c1 (configuration not stated) ?
BAZ2B inh: 0%; HP1b binding inh: 26%; JMJD2A Tudor: -2%; G9a inh: 8%[59 µM]

Results for C/C(=N\NS(=O)(=O)c1ccc([N+](=O)[O-])cc1)c1ccc(NC(=O)c2ccco2)cc1 ?
BAZ2B inh: -10%; HP1b binding inh: 12%; Sfp PPTase inh: -16%; JMJD2A Tudor: -11%; G9a inh: 35µM*

Results for CCOC(=O)c1c(CSc2ccsc2)n(C)c2cc(Br)c(O)c(CN(C)C)c12 ?
BAZ2B inh: inconclusive; HP1b binding inh: -24%; Sfp PPTase inh: -21%; JMJD2A Tudor: inconclusive; L3MBTL1 inh: 0%; G9a inh: 32µM*

What do the screens show for `N[C@H](C(=O)N[C@@H]1C(=O)N2C(C(=O)O)=C(Cl)CS[C@@H]12)c1ccccc1`?
Sfp PPTase inh: 35µM*!; G9a inh: 8.9µM*!

Results for COC(=O)c1ccc(NC(=S)NCc2ccco2)cc1 ?
BAZ2B inh: inconclusive; HP1b binding inh: 10%; Sfp PPTase inh: 6%; JMJD2A Tudor: -21%; L3MBTL1 inh: -12%; G9a inh: 50µM*

What do the screens show for `Cc1ccccc1Cn1c(=O)n(CCc2ccccc2)c(=O)c2sc3ccccc3c21`?
BAZ2B inh: -34%; HP1b binding inh: 17%; JMJD2A Tudor: -6%; G9a inh: -8%[59 µM]

How did CCCCCC(=O)Nc1cc(S(=O)(=O)N2CCCCC2)ccc1N1CCOCC1 do in these assays?
BAZ2B inh: -2%; HP1b binding inh: 29%; Sfp PPTase inh: 7%; JMJD2A Tudor: -3%; G9a inh: -2%[12.7 µM]

How did CC(=O)O[C@H]1CC2(C)[C@@H](C[C@@H](O)[C@H]3[C@@]4(C)CC[C@@H](O)[C@@H](C)[C@@H]4CC[C@@]32C)C1=C(CCC=C(C)C)C(=O)O (some centres not stated) do in these assays?
G9a inh: 36%[59 µM]

Results for CCOC(=O)c1c(C)c(-c2ccccc2)n(CC(=O)Nc2cccc(F)c2)c1C ?
BAZ2B inh: -6%; HP1b binding inh: 2%; JMJD2A Tudor: -20%; G9a inh: 2%[59 µM]

Results for O=C(Nc1nnc(S(=O)(=O)N2CCCc3ccccc32)s1)c1ccc(Cl)cc1 ?
BAZ2B inh: -22%; HP1b binding inh: -7%; JMJD2A Tudor: -26%; G9a inh: inconclusive

Results for COc1cc(NC(=O)CN(C)CCOc2ccccc2)c(C)cc1[N+](=O)[O-] ?
BAZ2B inh: -24%; HP1b binding inh: 28%; Sfp PPTase inh: 3%; JMJD2A Tudor: inconclusive; G9a inh: -15%

Results for CCOc1ccc(C(=O)Nc2cc3c(cc2N2CCCC2)n(CC)c(=O)n3CC)cc1OCC ?
BAZ2B inh: inconclusive; HP1b binding inh: 7%; Sfp PPTase inh: 5%; JMJD2A Tudor: -32%; G9a inh: 45µM*

How did COc1cc(-c2n[nH]c(=S)n2-c2ccccc2C(F)(F)F)cc(OC)c1OC do in these assays?
BAZ2B inh: -16%; HP1b binding inh: 8%; Sfp PPTase inh: -18%; JMJD2A Tudor: inconclusive; L3MBTL1 inh: 1%; G9a inh: 3.5µM*
